Screening results deposited in PubChem BioAssay by National Center for Advancing Translational Sciences (NCATS).
Most compounds without a hit are left out; they make up all but 1.8% or so of the library.
Tb PFK inh-1 = T. brucei PFK enzyme inhibition | O15648 | T. brucei PFK, ADP-Glo luminescence | Potency, µM (top dose mostly 57.5 µM), for inactives: top-dose activity, negative = inhibition, usual class: inhibitors | 330,000 compounds, 0.17% hits;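 note: 0% = uninhibited 1x PFK enzyme wells and -100% = no-enzyme wells; nearly all actives have a fitted effect of over 60% in size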
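ADP-Glo luminescence quantified ADP after 45 min at room temperature, with 1.25 nM T. brucei PFK, 0.1 mM ATP and 0.5 mM fructose-6-phosphate in pH 8.0 TEA buffer. qHTS titrations up to 57 µM; curves classified by quality.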
HEK293 tox = cytotoxicity in counter-screen for GLP-1R inverse agonists; 410,000 compounds, 0.13% hits; Potency, µM (top dose mostly 38.3 µM), inactives show at the highest dose activity change, negative = inhibition, usual class: inhibitors; AID 624418; HEK293 cAMP-luciferase reporter cells, luminescence, 24 h;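 note: loss of luciferase light is scored as toxicity; % is set by controls: 0 for no effect and ±100 for the full control effect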
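Compound-treated cells are incubated 24 hr at 37 deg C under 5% CO2 after a 12 hour attachment period, then luciferase detection reagent is added and luminescence is measured following 12 min at room temperature; lowered signal indicates toxicity.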
GLP-1R agonist = GLP-1 receptor (human) agonism; Potency, µM (titrated, usually from 45.6 µM), for the others: at the top dose activation, hits mostly activators; P43220; HEK293 GLP-1R CRE-luciferase, luminescence, 4-6 h; cells express a hypersensitive GLP-1R form; 380,000 compounds, 0.007% hits; note: % of control where 0% means no effect
PGK inhibitor = T. brucei PGK inhibition; P07378; PGK/GAPDH coupled, Kinase-Glo luminescence, 60 min; Potency, µM (series often up to 57.5 µM), for the others: top-dose activity change, negative = inhibition, usual class: inhibitors; 380,000 compounds, 0.043% hits; AID 602233; note: % is set by controls: 0 for no effect and ±100 for the full control effect; nearly all actives have a fitted effect of over 60% in size
Target sequence (P07378 whole entry, looked up): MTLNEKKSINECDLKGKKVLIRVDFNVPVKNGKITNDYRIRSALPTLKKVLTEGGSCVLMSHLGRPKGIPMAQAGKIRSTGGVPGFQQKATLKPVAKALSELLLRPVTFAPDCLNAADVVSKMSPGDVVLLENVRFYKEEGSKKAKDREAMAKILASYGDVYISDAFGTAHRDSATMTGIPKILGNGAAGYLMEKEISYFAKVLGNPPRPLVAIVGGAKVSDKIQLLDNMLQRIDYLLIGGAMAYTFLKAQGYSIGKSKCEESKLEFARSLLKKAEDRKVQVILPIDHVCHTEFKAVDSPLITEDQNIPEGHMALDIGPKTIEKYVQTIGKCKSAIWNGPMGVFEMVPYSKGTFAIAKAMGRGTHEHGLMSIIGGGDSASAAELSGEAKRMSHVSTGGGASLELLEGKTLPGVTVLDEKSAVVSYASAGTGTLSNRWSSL
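Luminescent ATP detection (Kinase-Glo Plus) follows a 60-minute room-temperature incubation, with wells lacking PGK as controls. Buffer: 100 mM TEA (pH 7.6), 5 mM MgCl2, 0.01% Tween-20. Coupling enzyme GAPDH (100 nM final) supplies unstable 1,3-BPG in-well.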
GLP-1R inv ag = GLP-1 receptor (human) inverse agonism. Potency, µM (top dose mostly 38.3 µM), for the others: at the highest dose activity change, negative = inhibition, hits mostly inhibitors. 410,000 compounds, 1.6% hits. HEK293 GLP-1R CRE-luciferase, luminescence, 24 h; GLP-1R form is constitutively active. P43220; note: % is set by controls: 0 for no effect and ±100 for the full control effect; nearly all actives have a fitted effect of over 55% in size
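Using stably transfected HEK293 (constitutively active GLP-1R, cAMP-luciferase reporter), compounds were incubated 24 hr and luciferase measured by luminescence.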
Pin1 inhibitor = blocks the human prolyl isomerase Pin1; Q13526; Pin1 FP peptide displacement, HiFluor488, 10 min; Potency, µM (doses to about 115 µM), for inactives: at the highest dose activity, negative = inhibition, hits mostly inhibitors; 390,000 compounds, 0.009% hits; AID 504891; active = well fitted inhibition curve with a large enough effect in the polarisation, with a control signal flat, not every such curve was filed as active; inconclusive = small, poorly fitted or top-dose-only effect, or effect the other way, or a change in a side signal; inactive = no such curve, though single readings can be large or run the other way; the % refers to the polarisation; note: % is set by controls: 0 for no effect and ±100 for the full control effect
Target sequence (Q13526 whole entry, looked up): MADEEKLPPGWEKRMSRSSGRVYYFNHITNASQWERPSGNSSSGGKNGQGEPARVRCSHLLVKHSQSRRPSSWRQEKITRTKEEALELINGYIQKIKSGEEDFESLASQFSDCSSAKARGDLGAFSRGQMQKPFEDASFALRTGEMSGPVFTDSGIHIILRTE
TbPFK ATP = inhibits T. brucei PFK measured by ATP depletion; 1,100 compounds, 47% hits; Potency, µM (highest dose often 57.5 µM), for inactives: at the top dose inhibition; Tb PFK enzyme, ATP depletion, Kinase-Glo Plus luminescence; shares compounds with Tb PFK inh-1; calls by dose curve; note: nearly all actives have a fitted effect of over 60% in size
Tb PFK inh-2 = T. brucei PFK enzyme inhibition, hit validation. Potency, µM (top dose mostly 57.5 µM), for inactives: at the highest dose activity change, negative = inhibition, actives largely listed as inhibitors. 1,100 compounds, 41% hits. purified T. brucei PFK, ADP-Glo luminescence, 45 min. shares compounds with Tb PFK inh-1. AID 504637;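 note: plate controls were full PFK enzyme control for no effect and no enzyme control for full effect; nearly all actives have a fitted effect of over 60% in size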
* marks the source's active call; other numbers are inactive results; i = inactive; ? = inconclusive; . = no result shown; [ ] = remark or other dose. Unless noted, calls come from the whole dose curve; as a rule, active = well fitted curve in the direction sought with a large enough effect; inconclusive = small, poorly fitted or top-dose-only effect, or another doubt; inactive = no such curve, though single readings can be large; an effect the other way counts as inactive or inconclusive. Potency is the fitted concentration of half-maximal effect.

SMILES	Tb PFK inh-1	HEK293 tox	GLP-1R agonist	PGK inhibitor	GLP-1R inv ag	Pin1 inhibitor	TbPFK ATP	Tb PFK inh-2
Cn1c(N)c(C(=O)COC(=O)c2cc(S(=O)(=O)N3CCOCC3)ccc2F)c(=O)n(C)c1=O	?	?	-1%	-10%	-20%	-10%	.	.
CN[C@H]1C[C@@H](N)[C@H](O)[C@@H](O[C@@H]2O[C@H](CO)[C@H](O)[C@@H]3O[C@]4(O[C@@H]23)O[C@H]([C@@H](N)CO)[C@H](O)[C@@H](O)[C@H]4O)[C@@H]1O	.	.	-4%	.	.	.	.	.
Cc1cc(C)cc(NC(=S)Nc2ccc(Cl)c(Cl)c2)c1	9.5µM*	?	14%	-10%	?	-2%	24µM*	?
Cc1cc(NS(=O)(=O)c2ccc(NC(=O)Cc3ccc(Cl)c(Cl)c3)cc2)no1	1.2µM*	-13%	12%	-3%	-22%	-4%	0.43µM*	0.76µM*
Cc1ccc(/C=C/C2=NN(Cc3ccc(Cl)c(Cl)c3)C(=O)CC2)cc1	5%	-10%	12%	1%	?	-2%	.	.
CC(=O)N1CCN(CC(=O)Nc2ccc(C#N)c(Cl)c2)CC1	-5%	-6%	-4%	-9%	21%	0%	.	.
CCN(CC)C(=O)c1ccc(NC(=O)c2cccc(C(F)(F)F)c2)cc1	0%	-4%	-2%	0%	?	-4%	.	.
C=CCNC(=S)Nc1ccc(OC(=O)Nc2ccc(Cl)c(Cl)c2)cc1	13µM*	0%	-8%	-9%	4%	-1%	21µM*	27µM*
COc1ccc2nc(NC(=O)c3cccc(-c4cc5ccccc5oc4=O)c3)sc2c1	1%	?	1%	-3%	?	?	.	.
Cc1ccc2cc3c(NC(=O)C(C)C)nn(C)c3nc2c1	2%	118%	0%	4%	45%	6%	.	.
CC(=O)NC(C)c1ccc(Cl)c(Cl)c1 (stereo not drawn)	?	5%	3%	-4%	10%	-5%	21µM*	30µM*
COc1ccc(CNC(=O)Cn2c(SCC(=O)Nc3ccc(C)c(C)c3)nc3ccccc32)cc1	.	-27%	.	2%	?	0%	.	.
Nc1ccc(Br)c2c1C(=O)c1ccccc1C2=O	2%	?	12%	-5%	42%	?	.	.
COC(=O)c1[nH]c2ccc(C)cc2c1NC(=O)CN1CCCc2ccccc21	?	?	-11%	-7%	?	33%	-30%	?
O=C(NCCc1ccccc1)[C@@H]1CC=C[C@@H]2CCN(Cc3ccc(Cl)c(Cl)c3)C(=O)[C@@H]21	.	-6%	7%	-3%	?	-2%	.	.
COc1ccc(S(=O)(=O)NCCc2sc3nc(-c4ccc(C)cc4)nn3c2C)cc1F	.	10%	.	3%	?	-1%	.	.
Nc1nc2ncccn2c1-c1ccc(C(F)(F)F)cc1	.	214%	.	.	11%	.	.	.
O=C(Nc1cc(S(=O)(=O)N2CCOCC2)ccc1N1CCCC1)c1ccc(Cl)cc1	?	1%	-5%	2%	0%	3%	24µM*	?
CSC1=NC(C)(C)CC2(C)Nc3ccccc3N12 (stereo not drawn)	1%	-1%	-5%	7%	76%	-7%	.	.
C/C=C\C=C/C(=O)Nc1cccc(C2=NOC3(C2)C[C@@H](C(N)=O)N(C(=O)/C=C/C=C\C)C3)c1 (stereo partly drawn)	5.4µM*	-2%	1%	?	2%	-11%	?	?
CCCOc1ccc(N2CC(C(=O)Nc3ccccc3F)CC2=O)cc1 (stereo not drawn)	1%	-26%	-1%	-13%	?	-2%	.	.
N#Cc1c(F)cccc1NCc1cccnc1	?	-1%	8%	9%	-18%	-15%	?	-9%
CCCCN1CC(O)=C(c2nc3ccccc3s2)C1=N	0%	-7%	2%	-1%	43%	0%	.	.
O=C(CSc1ccccn1)N1CCN(c2cccc(Cl)c2)CC1	?	?	-3%	11%	0%	2%	?	?
Cc1cc2cc(CNC(=O)Nc3ccc(Cl)c(Cl)c3)ccc2n1C	-3%	-11%	-2%	i	?	1%	.	.
SMILES	Tb PFK inh-1	HEK293 tox	GLP-1R agonist	PGK inhibitor	GLP-1R inv ag	Pin1 inhibitor	TbPFK ATP	Tb PFK inh-2
O=C(Nc1ccc(Cl)cc1C(=O)c1ccccc1)c1ccccc1	-5%	10%	15%	-9%	?	2%	.	.
O=C1c2ccccc2C(=O)N1SC1CCCCC1	?	-17%	4%	i	-3%	1%	9.5µM*	15µM*
COc1ccc(/C(=N/OC(C)=O)c2nccc3cc(OC)c(OC)cc23)cc1OC	3%	-7%	12%	-4%	58%	-1%	.	.
CCOC(=O)C1(c2ccccc2)CCN(CCC(=O)Nc2ccc(C(=O)OC)cc2)CC1	-1%	-11%	9%	-1%	?	?	.	.
COc1cc(/C=C/c2[nH]c(=O)[nH]c(=O)c2[N+](=O)[O-])cc([N+](=O)[O-])c1O	?	?	-6%	.	19%	?	-25%	?
O=S(=O)(NC1CN2CCC1CC2)c1ccc(Cl)cc1 (stereo not drawn)	2%	?	9%	-8%	-5%	-5%	.	.
COc1cc(C2c3cc4c(cc3OC(C)(N3CCCC3)C2C)OCO4)cc(OC)c1OC (stereo not drawn)	.	?	-3%	i	?	0%	.	.
N#Cc1ccc(OCC(=O)Nc2cccc(S(=O)(=O)NC3=NCCCCC3)c2)cc1	6µM*	8%	-1%	-10%	9%	14%	3.8µM*	6µM*
O=C(Cc1ccc(Cl)c(Cl)c1)N/N=C/c1cccnc1	12µM*	-1%	-1%	-3%	-16%	3%	5.4µM*	12µM*
Cc1cccc(C)c1NC(=S)Nc1ccc(Cl)c(Cl)c1	21µM*	?	6%	-5%	?	-1%	?	-14%
Cc1c(Br)c([N+](=O)[O-])nn1CC(=O)Nc1ccccn1	19µM*	-10%	14%	6%	-4%	1%	19µM*	?
Cc1[nH]c2ccccc2c1P(=S)(c1ccccc1)c1ccccc1	.	.	.	.	.	-2%	.	.
Cc1ccc(-c2cc(C(=O)NCCCn3ccnc3)c3cc(Br)ccc3n2)o1	7%	93%	-31%	-1%	3%	7%	.	.
